In all, about 33,000 sequences were measured (“E-score (-0.5 to 0.5)”: median about -0.041, highest 2% from about 0.37 on). Many of the other results were omitted from the sample, so the highest values are more common in it than they were.

Results on 88 sequences are retold here after the supplement of paper PMC3334620.

The test deals with T1, Ecm22 (UniProt Q05958).
T1 sequence: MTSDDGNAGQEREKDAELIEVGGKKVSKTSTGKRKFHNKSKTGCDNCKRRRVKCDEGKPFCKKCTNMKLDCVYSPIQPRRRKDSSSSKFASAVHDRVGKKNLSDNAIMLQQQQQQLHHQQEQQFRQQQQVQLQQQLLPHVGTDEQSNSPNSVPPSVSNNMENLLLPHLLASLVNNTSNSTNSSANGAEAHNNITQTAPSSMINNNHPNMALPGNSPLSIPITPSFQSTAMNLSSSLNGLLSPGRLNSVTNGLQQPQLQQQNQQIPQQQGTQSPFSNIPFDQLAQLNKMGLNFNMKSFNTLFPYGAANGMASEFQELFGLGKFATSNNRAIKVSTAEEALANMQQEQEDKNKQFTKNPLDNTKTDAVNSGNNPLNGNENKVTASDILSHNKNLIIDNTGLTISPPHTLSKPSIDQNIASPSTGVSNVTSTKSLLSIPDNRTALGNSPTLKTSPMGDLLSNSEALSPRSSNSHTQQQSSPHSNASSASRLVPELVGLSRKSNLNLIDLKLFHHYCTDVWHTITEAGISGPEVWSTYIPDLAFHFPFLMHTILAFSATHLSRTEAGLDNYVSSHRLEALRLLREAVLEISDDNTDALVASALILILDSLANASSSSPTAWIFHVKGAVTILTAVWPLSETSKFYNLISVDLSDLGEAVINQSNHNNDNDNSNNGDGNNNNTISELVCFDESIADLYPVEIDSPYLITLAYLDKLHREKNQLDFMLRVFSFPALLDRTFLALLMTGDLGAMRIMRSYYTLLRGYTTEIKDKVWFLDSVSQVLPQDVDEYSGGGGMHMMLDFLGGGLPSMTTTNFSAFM
The test can be described thus: PBM E-score (8-mer binding enrichment) (E-score (-0.5 to 0.5)); higher = stronger / more preferred TF binding. Conditions: protein concentration: 200 nM; construct: GST-full length. As for the experimental part: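 Universal 'all 10-mer' protein binding microarrays (Agilent AMADID 015681) probed with GST-tagged S. cerevisiae TFs (full-length or DBD) made by in vitro transcription/translation (PURExpress), about 100-200 nM. Bound TF was detected with fluorescent anti-GST. Each ungapped 8-mer (which stands for itself and its reverse complement) is scored by the PBM enrichment score (E-score), a modified Wilcoxon-Mann-Whitney statistic from -0.5 to +0.5, computed with the Universal PBM Analysis Suite. Scale: above 0.35 generally sequence-specific binding.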
For the sequence CGCCGTAA, the “PBM E-score” value was 0.26.
In the case of AGACGAAG it was 0.0703; in that of CGTGCGTA, 0.233; in that of GTGACAGA, -0.0918.
As for CCGGAATC, the “PBM E-score” value was -0.169.
Under AACGACTC stands 0.388; under GGATACGA, 0.45; under AGAGGCGA, -0.00468.
Under ATGCAGAC stands -0.0112; under CAGTACAA, -0.0343; under CACGACCC, -0.0107.
Under ATGACGGG stands -0.125; under ACCGTAAG, 0.212.
Turning to AAAACGAT, the “PBM E-score” value turned out to be 0.257.
Under ACTCGTAC stands 0.484; under CGGTTTTA, 0.072.
Under AGCAACGC stands 0.0942.
In the case of CACGAAGC it was 0.0604; in that of AGCGCTGC, -0.158.
As for AATATACT, the “PBM E-score” value is -0.0273.
In the case of ATCTGTAG it was -0.116.
In the case of ACGTTCAA it was 0.188.
Consider ACCGTACG, for which the “PBM E-score” value is 0.385.
With CTAGCGGC, the “PBM E-score” value turned out to be -0.29.
In the case of AGCCGTAC it was 0.369; in that of CGTATCAC, 0.365; in that of CGAACGGA, 0.24.
In the case of AAATCGTG it was 0.0433; in that of GTAACCTA, 0.00094; in that of GTATCGGA, 0.199.
In the case of CAGGGCAA it was -0.227; in that of CCCGTTCA, 0.267; in that of AGACGACT, 0.065.
Take CTACTCTA: the “PBM E-score” value was -0.204.
With AGACGAGA, the “PBM E-score” value is 0.166.
In the case of GCACGGTA it was -0.0289; in that of AGTCGTCA, -0.236.
In the case of CAAGTGCA it was -0.24.
Under CACCAATA stands -0.0897; under GCCCTATA, -0.00087; under ACGCCCAG, -0.143.
In the case of CCCGTAGG, the “PBM E-score” value is -0.158.
For CACTCGGA, the “PBM E-score” value is 0.198.
In the case of CTCCGTAA it was 0.187; in that of GCTGCTAC, 0.124; in that of AAGCTCGT, 0.38.
Consider CGCCGTAG, for which the “PBM E-score” value stood at 0.119.
In the case of AAGAAAAC it was 0.0702.
In the case of AATATACG it was 0.461; in that of AGTATACA, 0.0981; in that of TATGGGAA, -0.0838.
In the case of CGGGAATA it was 0.0624.
On to AGATACGA, for which the “PBM E-score” value was 0.47.
In the case of GCGGGGAC it was -0.152; in that of AACCCGAG, 0.267; in that of AGTTTAGA, -0.186.
In the case of ACGGATAA it was 0.159.
Turning to ATATCGTG, the “PBM E-score” value stood at 0.147.
Under TCGTTTCA stands 0.396; under GGCATGAC, -0.121; under GTCAGGGA, -0.19.
As for ACATGGGG, the “PBM E-score” value worked out at -0.282.
Under TCGTACCA stands 0.488.
Under TGAACGAA stands 0.434; under AACGATAA, 0.382.
Under ACGAGCGC stands 0.327.
ACCCACAA: the “PBM E-score” value is 0.105.
CAGCAATG: the “PBM E-score” value is -0.198.
Under CCGGATAA stands 0.0584; under CTTTCGTA, 0.428; under GAATCGAC, 0.163.
In the case of CCATTTGC it was -0.0821; in that of CGAAACGC, 0.0992.
Under TCAGTCGA stands 0.0318; under GCCGTTAA, 0.24.
AGTATAGC: the “PBM E-score” value was 0.0261.
In the case of AATACGGG it was 0.229; in that of CAGGACGA, -0.283; in that of TTCGACAA, 0.0503.
Turning to TCGTAAAA, the “PBM E-score” value stood at 0.476.
Under ATCGATTG stands 0.0987; under GCGAGTTA, 0.191; under CCTTTAAG, -0.259.
In the case of AGACGATA it was 0.143; in that of AGGGAGAT, -0.275.
As to CGCGGTAA, the “PBM E-score” value is 0.191.
Under CCAACCAA stands -0.0915; under CTATCGAA, 0.0456.
